IL-1B inflam inh: inhibitors of inflammasome signaling (IL-1 beta secretion); THP-1 LPS/ATP IL-1B secretion, AlphaLISA, 16 h; hits give low values; activity change, % at 57.5 µM; 4.7% of 360,000 active; AID 743279; in the data active = activity change below about -50%; inconclusive = mostly about -30% to -49%
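Secreted IL-1B measured by AlphaLISA bead assay after 16 h compound exposure of THP-1 cells; compounds (final up to 57.5 uM) added 1 h before LPS (250 ng/mL) and ATP (1.25 mM) stimulation; lower signal means less secretion.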
HepG2 tox: HepG2 cytotoxicity, counter-screen for TGF-b inhibitors | HepG2 CAGA-GFP viability, ATP luminescence, 18 h | Potency, µM (doses to about 46.1 µM), usual class: cytotoxic | 0.76% of 410,000 active
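CellTiter-Glo luminescence gave cytotoxicity after 18 hours at 37 degrees C. The cells were HepG2 CAGA-GFP in 1% FBS DMEM, stimulated with 500 pg/mL TGF-beta after compound addition. %Activity was normalised to no-cell wells (complete cell-killing) and DMSO (no toxicity), and curves were fitted and classified.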
Giardia killer: kills Giardia lamblia. activity change, % at 7.66 µM, hits read low. AID 540267. 0.15% of 340,000 active. Giardia lamblia trophozoite viability; in the data active = activity change below about -80%; inconclusive = between about -30% and that limit;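 also: parasites exposed to compound for two days anaerobically before the ATP read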
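Anaerobic 48 hrs incubation at 37 deg C of 100 trophozoites/well with test compounds; ATPLite 1-Step luminescence, 15-30 min RT, reports cellular ATP as viability.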
HT1080 IDH1KD tx: kills HT-1080 cells with IDH1 knockdown; HT-1080 IDH1 knockdown viability, ATP luminescence, 48 h; Potency, µM (series often up to 46.1 µM), most hits filed as cytotoxic; 2% of 360,000 active
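Using the IDH1-knockdown HT-1080 line run in the same batch and compound series as the NT line, viability after 48 h at 37 °C was determined by CellTiter-Glo luminescence and expressed as % activity.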
HT1080NT lethal: kills 2HG-producing HT-1080-NT fibrosarcoma cells; HT-1080-NT fibrosarcoma viability, CellTiter-Glo ATP luminescence, 48 h; Potency, µM (series often up to 46.1 µM), hits mostly cytotoxic; 1.6% of 360,000 active;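 also: NT is the 2HG producing partner of a matched IDH1 knockdown line; nearly all actives have a fitted effect of over 55% in size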
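Fibrosarcoma NT cells, 750 per well in 5% FBS RPMI, were exposed to compound for 48 hours. Viability: CellTiter-Glo luminescence.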
TGFb inhibitor: inhibitors of TGF-b signaling. HepG2 CAGA-GFP TGF-b/SMAD3 reporter, GFP fluorescence, 18 h; TGF-beta stimulated, 500 pg/mL final. Potency, µM (series often up to 46.1 µM), hits mostly inhibitors. 1.2% of 410,000 active. AID 588855; also: nearly all actives have a fitted effect of over 65% in size
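HEPG2 CAGA-GFP cells (1000/well, DMEM with 1% FBS) were pre-incubated 2 h at 37 degrees C, given compound by pin tool, then stimulated with TGF-beta at 500 pg/mL final for 18 h before per-cell GFP fluorescence imaging.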
Hits are given with their value. Compounds with a hit are over-represented: about 6.5% of the library has one in this group of screens. Unless noted, calls follow the shape of the dose curve; as a rule, active = well fitted curve in the direction sought with a large enough effect; inconclusive = small, poorly fitted or top-dose-only effect, or another doubt; inactive = no such curve, though single readings can be large; an effect the other way counts as inactive or inconclusive.

Results for CC1=C(C(=O)Nc2ccccc2)C(c2coc3ccccc3c2=O)C2=C(CCCC2=O)N1 (stereo not drawn) ?
IL-1B inflam inh: inactive; HepG2 tox: inactive; Giardia killer: inactive; HT1080 IDH1KD tx: inactive; HT1080NT lethal: inactive; TGFb inhibitor: inactive

Results for Cc1c(N)cc[n+](CC(=O)c2ccccc2)c1C ?
IL-1B inflam inh: -69.5; HepG2 tox: inactive; Giardia killer: inactive; HT1080 IDH1KD tx: inconclusive; HT1080NT lethal: inactive; TGFb inhibitor: inactive

What do the screens show for `CC(=O)O[C@@]12CO[C@@H]1C[C@H](O)[C@@]1(C)C(=O)[C@H](O)C3=C(C)[C@@H](OC(=O)C(O)[C@@H](NC(=O)OC(C)(C)C)c4ccccc4)C[C@@](O)([C@@H](OC(=O)c4ccccc4)[C@H]21)C3(C)C` (stereo partly drawn)?
HepG2 tox: inactive; TGFb inhibitor: inactive

Results for Cn1cnc([N+](=O)[O-])c1S(=O)(=O)Nc1ccccc1 ?
IL-1B inflam inh: -97; HepG2 tox: inactive; Giardia killer: inactive; HT1080 IDH1KD tx: inconclusive; HT1080NT lethal: 10µM; TGFb inhibitor: inactive

What do the screens show for `O=C1C2CCCCN2C(=O)N1CCN1CCN(c2cccc(Cl)c2)CC1` (stereo not drawn)?
IL-1B inflam inh: inactive; HepG2 tox: inactive; Giardia killer: inactive; HT1080 IDH1KD tx: inactive; HT1080NT lethal: inactive; TGFb inhibitor: inactive

What do the screens show for `Cc1ccc(NC(=O)/C=C\C(=O)O)c([N+](=O)[O-])c1`?
IL-1B inflam inh: inactive; HepG2 tox: inactive; Giardia killer: inactive; HT1080 IDH1KD tx: inactive; HT1080NT lethal: inactive; TGFb inhibitor: inactive

Results for COc1cc(C(=O)O)ccc1OCc1c(C)noc1C ?
IL-1B inflam inh: inactive; HepG2 tox: inactive; Giardia killer: inactive; HT1080 IDH1KD tx: inactive; HT1080NT lethal: inactive; TGFb inhibitor: inactive

How did COc1ccc2c(c1)[C@H]1[C@H](CO2)[C@H](c2ccccc2)[C@]2(C)C(=O)Nc3ccc(C)cc3C(=O)N12 do in these assays?
IL-1B inflam inh: inactive; HepG2 tox: inactive; Giardia killer: inactive; HT1080 IDH1KD tx: inactive; HT1080NT lethal: inactive; TGFb inhibitor: inactive

How did CC(C)(C)NCC(O)CON=C1c2ccccc2-c2ccccc21 (stereo not drawn) do in these assays?
IL-1B inflam inh: -98; HepG2 tox: 11µM; Giardia killer: inactive; HT1080 IDH1KD tx: 15µM; HT1080NT lethal: 18µM; TGFb inhibitor: inconclusive

How did Cc1ncc(CO)c2c1Oc1nc(-c3ccccc3)nc(SCC(=O)Nc3cccc(O)c3)c1C2 do in these assays?
IL-1B inflam inh: inactive; HepG2 tox: inactive; Giardia killer: inactive; HT1080 IDH1KD tx: inactive; HT1080NT lethal: inactive; TGFb inhibitor: 13µM

Results for CC(c1ccccc1)C1CC(=O)N(c2ccc([N+](=O)[O-])cc2)C1=O (stereo not drawn) ?
IL-1B inflam inh: inactive; HepG2 tox: inactive; Giardia killer: inactive; HT1080 IDH1KD tx: inactive; HT1080NT lethal: inactive; TGFb inhibitor: inactive

How did Cc1ccc(-c2ccc(/C=N\NC(=O)C3C(=O)NCC3c3ccccc3)o2)cc1Cl (stereo not drawn) do in these assays?
IL-1B inflam inh: -55; HepG2 tox: inactive; Giardia killer: inactive; HT1080 IDH1KD tx: inconclusive; HT1080NT lethal: inconclusive; TGFb inhibitor: inconclusive

What do the screens show for `C=CCc1cccc(/C=N/NC(=O)CNc2ccccc2)c1O`?
IL-1B inflam inh: inactive; HepG2 tox: inactive; Giardia killer: inactive; HT1080 IDH1KD tx: 18µM; HT1080NT lethal: inconclusive; TGFb inhibitor: inconclusive

What do the screens show for `Cc1cc2c(c(SCC(=O)N(C)c3ccccc3)n1)C(=O)OC2`?
IL-1B inflam inh: inactive; HepG2 tox: inactive; Giardia killer: inactive; HT1080 IDH1KD tx: inactive; HT1080NT lethal: inactive; TGFb inhibitor: inactive

What do the screens show for `C/C(CC(=O)Nc1ccccn1)=N\NC(=O)Cc1cccc2ccccc12`?
IL-1B inflam inh: inactive; HepG2 tox: inactive; Giardia killer: inactive; HT1080 IDH1KD tx: inactive; HT1080NT lethal: inactive; TGFb inhibitor: inactive

How did Cc1ccc2[nH]c(=O)c3cc(C(=O)NCCC(C)C)sc3c2c1 do in these assays?
IL-1B inflam inh: inactive; HepG2 tox: inactive; Giardia killer: inactive; HT1080 IDH1KD tx: inactive; HT1080NT lethal: inconclusive; TGFb inhibitor: inactive

Results for COc1cccc(OCC(O)CN2CCC(CN3C(=O)c4cccc5cccc(c45)C3=O)CC2)c1 (stereo not drawn) ?
IL-1B inflam inh: -97; HepG2 tox: 14µM; Giardia killer: inactive; HT1080 IDH1KD tx: 23µM; HT1080NT lethal: 18µM; TGFb inhibitor: inconclusive

Results for COc1cc(/C=C/C(=O)OCC(=O)N2CCC(Cc3ccccc3)CC2)ccc1O ?
IL-1B inflam inh: -69.8; HepG2 tox: inactive; Giardia killer: inactive; HT1080 IDH1KD tx: inconclusive; HT1080NT lethal: inactive; TGFb inhibitor: inconclusive

What do the screens show for `COc1ccc(CCN2CC(C(=O)NCCc3cnn(C)c3)CCC2=O)cc1` (stereo not drawn)?
IL-1B inflam inh: inactive; HepG2 tox: inactive; Giardia killer: inactive; HT1080 IDH1KD tx: inactive; HT1080NT lethal: inactive; TGFb inhibitor: inactive

How did Cc1ccc(OCC(=O)Nc2ccc(C(=O)OCc3cc(=O)n4c(C)csc4n3)cc2)cc1 do in these assays?
HepG2 tox: inactive; TGFb inhibitor: inactive

How did CC(C)c1ccc(/C=N/N2CCN(c3ccccn3)CC2)cc1 do in these assays?
IL-1B inflam inh: inactive; HepG2 tox: inactive; Giardia killer: inactive; HT1080 IDH1KD tx: inactive; HT1080NT lethal: inactive; TGFb inhibitor: inactive
